From PubChem BioAssay (EPA / NIEHS) come the findings set out here.

As usually defined, the AC50 is the concentration at which the activity in the assay is half-maximal.

Read-out in assay [1]: UDP glucuronosyltransferase (UGT1A1), UGT1A1 (gene 54658)
Nature of the assay: LTEA_HepaRG_UGT1A1: Life Technologies and Expression Analysis (LTEA) Assay for UDP glucuronosyltransferase (UGT1A1) using HepaRG (AID 2283538; active means hit-call score of the fitted dose curve at least 0.9, where 1 is the maximum; inactive means score below 0.9). The settings on record: mRNA level, 48 h; actives raise or lower the signal. An outline of the steps:
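Differentiated human HepaRG cells in serum-free induction medium were exposed in duplicate for 48 h to eight half-log concentrations up to 100 uM in 0.5% DMSO. UGT1A1 mRNA was quantified by TaqMan qRT-PCR, normalized to ACTB, GAPDH and POLR2A, and fitted bidirectionally against DMSO.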

Read-out in assay [2]: UDP glucuronosyltransferase (UGT1A6), UGT1A6 (gene 54578)
Nature of the assay: LTEA_HepaRG_UGT1A6: Life Technologies and Expression Analysis (LTEA) Assay for UDP glucuronosyltransferase (UGT1A6) using HepaRG (AID 2283539; active means hit-call score of the fitted dose curve at least 0.9, where 1 is the maximum; inactive means score below 0.9). Particulars: mRNA level, 48 h; actives raise or lower the signal. An outline of the steps: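 HepaRG, 48 h post-plating switch to serum-free induction medium; chemical 48 h, 100 uM top, half-log x8, duplicate, 0.5% DMSO. Phenobarbital 1mM induction control. UGT1A6 mRNA by TaqMan qRT-PCR; gain/loss fit vs DMSO.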

Read-out in assay [3]: X-box binding protein 1 (XBP1), XBP1 (gene 7494)
Nature of the assay: LTEA_HepaRG_XBP1: Life Technologies and Expression Analysis (LTEA) Assay for X-box binding protein 1 (XBP1) using HepaRG (AID 2283540; active means hit-call score of the fitted dose curve at least 0.9, where 1 is the maximum; inactive means score below 0.9). The settings on record: mRNA level, 48 h; actives raise or lower the signal. The procedure, abridged:
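Transcript levels of XBP1, measured by qRT-PCR and normalised to three housekeeping genes, were fitted bidirectionally relative to 0.5% DMSO controls. Human HepaRG cells received eight-point half-log dilutions from 100 uM for 48 h.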

Assay [4] can be described thus: LTEA_HepaRG_LDH_cytotoxicity: Cytotoxicity Assessment in the Life Technologies and Expression Analysis (LTEA) Assay (AID 2283563).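 On AC50: LDH activity released into spent culture medium as a marker of cell death.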 The procedure, abridged:
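Cells were thawed and plated for 48 h. Medium was then replaced with serum-free induction medium. Chemicals (8 half-log points, maximum 100 uM, 0.5% DMSO) were added in duplicate for 48 h, after which spent medium was assayed for LDH.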

Assay [5] in a line: TOX21_p53_BLA_p2_viability: Viability Assessment in the Tox21 HCT-116 p53 Agonism Beta-lactamase Assay, Phase 2 (AID 2283591).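 Further: compound exposure lasted 16 h at 37 °C; actives lower the ATP signal meaning cytotoxicity.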 An outline of the steps:
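HCT-116 p53-bla cells (4000/well) rested 5 h at 37C, then received compounds in DMSO (217-fold dilution) for 16 h at 37C, 5% CO2. After the CCF4 read, CellTiter-Glo was added; ATP luminescence was read after 30 min at room temperature.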

The target in assay [6] is Cellular tumor antigen p53 (Homo sapiens) (UniProt P04637). The experiment in a line: TOX21_p53_BLA_p2_ratio: Tox21 HCT-116 p53 Agonism Beta-lactamase Assay, Ratio, Phase 2 (AID 2283592). The procedure, abridged:
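HCT116 p53-bla; 4000 cells/well; 5 h pre-incubation; cpd in DMSO, 217-fold dilution; 16 h 37C/5% CO2; CCF4-AM 2 h RT; Ex 405, Em 460/530 ratio; DMSO = baseline; positive fitting direction.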

The nature of assay [7]: TOX21_p53_BLA_p3_viability: Viability Assessment in the Tox21 HCT-116 p53 Agonism Beta-lactamase Assay, Phase 3 (AID 2283593).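 Further: cells exposed to compound for 16 h before reading.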 The procedure, abridged: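 HCT-116 cells (4000/well) rested 5 h at 37C, then got DMSO compounds by pin tool (217-fold dilution) for 16 h at 37C, 5% CO2. After the bla read, CellTiter-Glo was added and luminescence read at 30 min, room temperature.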

In assay [8] the target is Cellular tumor antigen p53 (Homo sapiens) (UniProt P04637). The experiment in a line: TOX21_p53_BLA_p3_ratio: Tox21 HCT-116 p53 Agonism Beta-lactamase Assay, Ratio, Phase 3 (AID 2283596). An outline of the steps:
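HCT116 p53-bla cells (4000/well) given compound in DMSO (217-fold dilution) after 5 h, incubated 16 h at 37C. CCF4-AM substrate 2 h at room temperature; 460/530 nm emission ratio, gain fitted against DMSO.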

Assay [9] can be described thus: TOX21_p53_BLA_p4_viability: Viability Assessment in the Tox21 HCT-116 p53 Agonism Beta-lactamase Assay, Phase 4 (AID 2283597).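 Further: hits lower the luminescence signal meaning cytotoxicity.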 The procedure, abridged:
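Cells plated, 5 h pre-incubation; DMSO compounds pinned (217-fold dilution); 16 h, 37C/5% CO2; CCF4-AM 2 h RT; CellTiter-Glo 30 min RT; luminescence read.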

In assay [10] the target is Cellular tumor antigen p53 (Homo sapiens) (UniProt P04637). Nature of the assay: TOX21_p53_BLA_p5_ratio: Tox21 HCT-116 p53 Agonism Beta-lactamase Assay, Ratio, Phase 5 (AID 2283599). The procedure, abridged:
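HCT-116 cells carrying a p53-inducible beta-lactamase reporter were seeded at 4000 cells/well and dosed after 5 h with compound in DMSO (217-fold dilution). After 16 h at 37C, CCF4-AM substrate was added for 2 h, and the 460/530 nm emission ratio was scored as gain-of-signal versus DMSO.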

Assay [11] is described as follows: TOX21_p53_BLA_p5_viability: Viability Assessment in the Tox21 HCT-116 p53 Agonism Beta-lactamase Assay, Phase 5 (AID 2283600). An outline of the steps: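 4000 cells/well; 5 h pre-incubation; DMSO compounds pin-transferred, 217-fold dilution; 16 h, 37C/5% CO2; CCF4-AM 2 h RT; CellTiter-Glo 30 min RT; luminescence.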
Assay [12] in a line: Tanguay_ZF_120hpf_MORT_legacy: (Legacy) Oregon State University Tanguay Lab 120 Hour Post-fertilization zebrafish Assay for Mortality (AID 2283633). An outline of the steps: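 5D WT zebrafish, chorion removed 4 hpf; 1 embryo/well from 6 hpf; static exposure to 120 hpf, 28C, dark, sealed. Final DMSO 0.64%. Readout: binary mortality, brightfield, 24 + 120 hpf; DMSO as negative control.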

Assay [13] is described as follows: Tanguay_ZF_120hpf_YSE_legacy: (Legacy) Oregon State University Tanguay Lab 120 Hour Post-fertilization zebrafish Assay for Yolk Sac Edema (AID 2283634).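 On AC50: actives raise the incidence of yolk sac edema above the DMSO baseline.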 The procedure, abridged: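 Dechorionate (pronase, 4 hpf) → place one 6 hpf embryo per well → static compound exposure, sealed and foil-covered, 28C, to 120 hpf → record yolk sac edema as present or absent. Final DMSO 0.64%.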

Assay [14] can be described thus: Tanguay_ZF_120hpf_AXIS_legacy: (Legacy) Oregon State University Tanguay Lab 120 Hour Post-fertilization zebrafish Assay for Body Axis Malformation (AID 2283635).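 On AC50: potency for an increased fraction of larvae scored with body axis malformation.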 An outline of the steps: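 Chorion is removed with pronase at 4 hpf, then single 6 hpf embryos are dosed (final DMSO 0.64%) and held statically at 28C in sealed, foil-covered plates. At 120 hpf body axis malformation is recorded as present or absent.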

A short description of assay [15]: Tanguay_ZF_120hpf_EYE_legacy: (Legacy) Oregon State University Tanguay Lab 120 Hour Post-fertilization zebrafish Assay for Eye Malformation (AID 2283636).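 Further: binary presence or absence of eye malformation scored by brightfield in 120 hpf larvae.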 An outline of the steps: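 Dechorionated wild-type Tropical 5D zebrafish embryos were exposed statically from 6 hpf, one per well, to 120 hpf at 28C in sealed, foil-covered plates with 0.64% DMSO. Eye malformation was scored present/absent by brightfield microscopy against DMSO controls.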

A short description of assay [16]: Tanguay_ZF_120hpf_SNOU_legacy: (Legacy) Oregon State University Tanguay Lab 120 Hour Post-fertilization zebrafish Assay for Snout Malformation (AID 2283637). An outline of the steps: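 Tropical 5D wild-type zebrafish embryos, dechorionated with pronase at 4 hpf, were exposed singly from 6 hpf to 120 hpf statically at 28C in 0.64% DMSO. Snout malformation was scored present/absent by brightfield microscopy, fitted against DMSO.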

Assay [17] in a line: Tanguay_ZF_120hpf_JAW_legacy: (Legacy) Oregon State University Tanguay Lab 120 Hour Post-fertilization zebrafish Assay for Jaw Malformation (AID 2283638).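 On AC50: active means more embryos with jaw malformation than DMSO controls.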 The procedure, abridged:
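Steps: dechorionate 4 hpf embryos (pronase); plate 1/well at 6 hpf; add test chemical, 0.64% DMSO final; seal, cover, hold at 28C statically to 120 hpf; score jaw defect presence/absence microscopically. Dead embryos not scored.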

The nature of assay [18]: Tanguay_ZF_120hpf_OTIC_legacy: (Legacy) Oregon State University Tanguay Lab 120 Hour Post-fertilization zebrafish Assay for Otic Vesicle Malformation (AID 2283639). The procedure, abridged:
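Tropical 5D wild-type zebrafish embryos were exposed statically in sealed, foil-covered plates at 28C until 120 hpf, with 0.64% (vol/vol) DMSO final. Otic vesicle malformation was scored present/absent by brightfield microscopy, with DMSO as baseline.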

A short description of assay [19]: ATG_XTT_Cytotoxicity: Cytotoxicity Assessment in the Attagene TRANS-FACTORIAL HepG2 Assay (AID 2283584). The procedure, abridged:
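Cells: human HepG2, transiently transfected with MRTU reporter constructs. Exposure 24 h. Readout: XTT, cell number. Baseline/neg ctrl DMSO; loss-of-signal scored.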

The structures appear in SMILES notation. Inconclusive results are not listed. Some compounds were tested as several samples or in several runs, with calls that do not always agree. The source made the active and inactive calls. How the source made its calls, unless noted: active means hit-call score of the fitted dose curve at least 0.9, where 1 is the maximum; inconclusive means response in the unintended direction; inactive means score below 0.9.

Chain of Cellular tumor antigen p53 (Homo sapiens) (P04637 whole entry, looked up): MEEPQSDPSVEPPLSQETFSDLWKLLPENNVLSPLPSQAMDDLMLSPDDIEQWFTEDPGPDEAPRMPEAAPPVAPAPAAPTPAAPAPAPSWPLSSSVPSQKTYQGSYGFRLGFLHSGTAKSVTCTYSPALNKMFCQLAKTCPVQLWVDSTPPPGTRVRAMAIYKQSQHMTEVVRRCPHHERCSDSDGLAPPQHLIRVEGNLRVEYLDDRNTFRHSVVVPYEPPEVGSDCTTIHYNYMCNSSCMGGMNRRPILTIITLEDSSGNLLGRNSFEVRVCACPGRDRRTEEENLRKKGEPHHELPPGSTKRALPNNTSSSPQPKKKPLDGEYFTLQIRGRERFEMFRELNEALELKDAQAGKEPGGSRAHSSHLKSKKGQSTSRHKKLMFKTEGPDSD

For `FC(F)C(F)(F)OCC(Cn1cncn1)c1ccc(Cl)cc1Cl` (configuration not stated), the AC50 in assay [1] was 38.1 µM (active); in assay [2], 76.8 µM (active); in [3] it was 86.9 µM (active); in assay [4], 75.2 µM (active); in assay [9], 60.5 µM (active); in assay [13], 43.2 µM (active). Also, the AC50 was 15.7 µM (active) in assay [14]; 47.5 µM (active) in assay [15]; 47 µM (active) in [16]; 11.7 µM (active) in [17]; 47 µM (active) in assay [18]. Also, the result in [5], in [6], in [7], in [8], in assay [10] and in [11] was inactive. Moreover, the result in assay [12] was inactive.
As for `CCc1cccc(C)c1N(C(=O)CCl)C(C)COC` (configuration not stated), in assay [1], the AC50 is 20.5 µM (active). In addition, the result in assay [2], in assay [4], in assay [19], in assay [5], in [6] and in assay [7] was inactive. For the same compound, the result in assay [8], in assay [9], in assay [10], in assay [11], in [12] and in [13] was inactive. The compound was called inactive in [14], in assay [15] and in assay [18].
Take `CCCCOC(=O)c1ccccc1C(=O)O`: the AC50 in [1] is 17 µM (active). In addition, the compound was classed as inactive in [2], in assay [3], in [4], in assay [5], in [6] and in assay [8]. Further, the compound was called inactive in assay [9], in [10], in [11], in [12], in assay [13] and in [14]. The result in assay [15], in [17] and in assay [18] was inactive.
For the compound `CCOP(=S)(OCC)SCCSCC`, the outcome in assay [1], in assay [2], in assay [3], in assay [5], in assay [6] and in assay [8] was inactive. For the same compound, the outcome in assay [9], in [10], in assay [11], in assay [12], in assay [13] and in [14] was inactive. Further, the compound was classed as inactive in [15], in assay [17] and in assay [18].
Consider `CCC(=NOC/C=C/Cl)C1=C(O)CC(C2CCOCC2)CC1=O` (configuration not stated), for which the result in assay [1], in assay [2], in assay [3], in [4], in [5] and in assay [7] was inactive. The compound was called inactive in assay [11], in [12], in assay [13], in [14], in assay [15] and in assay [16]. The result in assay [17] and in assay [18] was inactive.
For the compound `CCOP(=S)(OCC)Oc1ccc([N+](=O)[O-])cc1`, the AC50 in [1] is 10.6 µM (active); in assay [6] it was 89.3 µM (active). Besides, the result in [2], in assay [3], in assay [4], in assay [5], in assay [6] and in assay [7] was inactive. In addition, the outcome in [8], in assay [10], in assay [12], in [13], in [14] and in assay [15] was inactive. For the same compound, the compound was called inactive in assay [16], in assay [17] and in assay [18].
With `Nc1c(Cl)cc([N+](=O)[O-])cc1Cl`, the AC50 in assay [1] was 11.4 µM (active); in assay [2] it was 78.1 µM (active); in assay [13], 33 µM (active); in [14], 40.4 µM (active); in [15], 9.62 µM (active); in assay [16], 31.1 µM (active). Further, the AC50 in assay [17] is 31.4 µM (active); in assay [18] it was 36.4 µM (active). For the same compound, the call in assay [3], in assay [4] and in assay [19] was inactive.
